In PubChem BioAssay (NCI) one finds growth data, which are given here for 14 compounds.

Test systems include T-47D breast; BT-549 breast; MDA-MB-435 melanoma; SW-620 colon; MCF7 breast; HCT-116 colon; HCC-2998 colon; KM12 colon.
What all share (assay): NCI-60 one-dose screen, 48 h (100 = growth as untreated, 0 = no growth, -100 = all killed)
Settings in all cases: 10 µM unless noted

This is part of a sample that, as a whole, favours compounds with a hit. Of some 83,000 tested, about 20% had one in any assay.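 Treatment: one concentration, 48 hours, 96-well format. Scoring: percent growth, with anything below 10 considered active.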 Unmarked numbers belong to inactive results. Calls of active or inactive are those of the source.

Regarding `S=c1cc(S)c2cc(Br)ccc2[nH]1`, the growth was 84.5% with T-47D breast; 90.7% in the test on BT-549 breast; 95.5% in the test with MDA-MB-435 melanoma; 99.2% in the test on SW-620 colon; 88.7% in the test with MCF7 breast; 78.2% with HCT-116 colon. Further, the growth in the test on HCC-2998 colon is 102%; in the test with KM12 colon, 101%.
Regarding `CCCCC/C=C/C(C)=C/C1CC(C)C/C=C/CCC(O)C(OC(N)=O)CCC(C)CC(O)C(C)C(=O)O1` (configuration not stated), the growth in the test with T-47D breast is 91.6%; in the test on BT-549 breast, 120%; in the test on MDA-MB-435 melanoma, 50.6%; with SW-620 colon, 103%; in the test with MCF7 breast, 86.5%; with HCT-116 colon, 94.1%. Also, the growth is 52.3% in the test with HCC-2998 colon and 102% in the test with KM12 colon.
In the case of `COc1ccc(OC)c(-c2cc(-c3ccc(Cl)cc3)c3c(N)c(C(=O)c4ccc(Cl)cc4)sc3n2)c1`, the growth with T-47D breast is 87.2%; in the test on BT-549 breast it was 84.1%; in the test on MDA-MB-435 melanoma, 107%; in the test on SW-620 colon, 112%; with MCF7 breast it was 86.2%; in the test on HCT-116 colon, 95.7%. In addition, the growth with HCC-2998 colon and in the test with KM12 colon was 100% throughout.
On to `COc1cc(CC(=O)n2ncc3ccc(N)cc32)cc(OC)c1OC`, for which the growth in the test on T-47D breast is 76.2%; in the test with BT-549 breast, 91.3%; in the test with MDA-MB-435 melanoma it was 65.3%; with SW-620 colon, 104%; in the test on MCF7 breast, 87.5%; with HCT-116 colon it was 97.3%. Further, the growth in the test on HCC-2998 colon was 105%; with KM12 colon, 82.6%.
`CCC(CC)NCC(C)(C)O`: the growth with T-47D breast is 123%; with BT-549 breast, 106%; in the test on MDA-MB-435 melanoma, 108%; in the test on SW-620 colon, 107%; in the test on MCF7 breast it was 97.9%; with HCT-116 colon, 103%. Moreover, the growth with HCC-2998 colon was 92.2%; in the test with KM12 colon it was 104%.
In the case of `O=C1/C=C/[C@@H](O)[C@@H]2C[C@@H](O)C[C@H]2/C=C/CCC[C@H](CCc2ccc3ncccc3c2)O1`, the growth in the test on T-47D breast was 0.682% (active); in the test on BT-549 breast, 7.66% (active); in the test on MDA-MB-435 melanoma it was 5.74% (active); in the test on SW-620 colon, -14.2% (active); in the test with MCF7 breast, 2.74% (active); with HCT-116 colon, -53.6% (active). For the same compound, the growth in the test with HCC-2998 colon was 12.9%; in the test with KM12 colon, -40.3% (active).
Take `NC1[C@H](c2c[nH]c3ccccc23)c2c([nH]c3ccccc23)[C@H]1c1c[nH]c2ccccc12` (some centres not stated): the growth in the test on T-47D breast was 94.9%; in the test on BT-549 breast, 105%; in the test on MDA-MB-435 melanoma, 100%; in the test on SW-620 colon it was 96.3%; in the test with MCF7 breast, 90.8%; with HCT-116 colon, 74.2%. The figures for the growth in the test with HCC-2998 colon and in the test on KM12 colon were 97.3% and 91%, respectively.
With `c1ccc2c(-c3c[nH]c4ccccc34)c3c(cc2c1)[nH]c1ccccc13`, the growth in the test with T-47D breast is 33.8%; in the test on BT-549 breast, 67.4%; in the test with MDA-MB-435 melanoma it was -3.69% (active); in the test with SW-620 colon, 42.6%; in the test on MCF7 breast, 30.9%; in the test with HCT-116 colon, 46.9%. For the same compound, the growth is 82.8% with HCC-2998 colon and 35.7% in the test with KM12 colon.
Regarding `CCc1ccc(CNc2ccc(N3CCOCC3)c(C(=O)O)c2)cc1`, the growth with T-47D breast is 86.3%; in the test on BT-549 breast, 105%; in the test on MDA-MB-435 melanoma it was 108%; in the test on SW-620 colon it was 111%; with MCF7 breast it was 86.2%; in the test on HCT-116 colon, 86.1%. Further, the growth with HCC-2998 colon was 104%; with KM12 colon it was 106%.
As to `N#CC1C(C#N)C2c3ccccc3C=CN2C1C(=O)c1ccc(Br)cc1` (configuration not stated), the growth was 91.8% in the test with T-47D breast; 103% in the test with BT-549 breast; 100% in the test on MDA-MB-435 melanoma; 99.2% with SW-620 colon; 92.5% with MCF7 breast; 87.7% in the test on HCT-116 colon. Besides, the growth in the test with HCC-2998 colon was 112%; in the test with KM12 colon it was 99.2%.
As to `CC1(C)CC[C@]23CC[C@]4(C)[C@H](CC[C@@H]5[C@@]6(C)CCCNC(C)(C)[C@@H]6CC[C@]54C)[C@H]2[C@H]1OC3`, the growth was 2.46% (active) in the test on T-47D breast; 76.4% in the test with BT-549 breast; -80% (active) with MDA-MB-435 melanoma; -71.9% (active) in the test with SW-620 colon; -25% (active) in the test on MCF7 breast; -99.4% (active) in the test with HCT-116 colon. Further, the growth with HCC-2998 colon was -55.5% (active); with KM12 colon, -69% (active).
For `COc1c(Cl)c2c(c(OC)c1OC)-c1ccc(SC)c(=O)cc1[C@@H](NC(=O)OCC(F)(F)F)CC2`, the growth with T-47D breast was 43.1%; in the test on BT-549 breast, 5.25% (active); in the test on MDA-MB-435 melanoma, -36.9% (active); with SW-620 colon it was 21.9%; in the test on MCF7 breast, 14.8%; in the test on HCT-116 colon it was 1.82% (active). Besides, the growth with HCC-2998 colon was 21.6%; with KM12 colon, 10.4%.
Turning to `CC1=C(C(=O)/C=C/c2c[nH]c3ccccc23)C(c2ccccc2)NC(=S)N1` (configuration not stated), the growth in the test on T-47D breast was 98.6%; in the test on BT-549 breast, 107%; in the test with MDA-MB-435 melanoma, 97.4%; with SW-620 colon it was 91.7%; in the test on MCF7 breast, 95.4%; in the test on HCT-116 colon, 93.3%. For the same compound, the growth in the test on HCC-2998 colon is 108%; in the test with KM12 colon it was 106%.
On to `CN(C)CC(O)c1ccc(/C=C/c2ccc(Cl)cc2)cc1` (configuration not stated), for which the growth with T-47D breast was 30.9%; with BT-549 breast, 78.8%; with MDA-MB-435 melanoma it was -48.2% (active); with SW-620 colon it was -68.7% (active); in the test with MCF7 breast it was -81.6% (active); in the test on HCT-116 colon it was -58.3% (active). In addition, the growth in the test on HCC-2998 colon is -69% (active); with KM12 colon, -91.5% (active).
